Assay results from PubChem BioAssay.
Activity calls are given as the source filed them. Unless noted, no rule for the calls is given here.

Assays:
[1] = A549 cell viability effects, profiling panel, calcein-AM fluorescence, 48 h, basal (AID 1162); conditions: higher = more signal; also: test concentration not given here
[2] = adipocyte viability effects, profiling panel, cell-based, 3T3-L1 adipocytes, calcein-AM fluorescence, 48 h, basal (AID 1163); conditions: 3T3-L1 adipocytes viability, higher = more signal; also: test concentration not given here
[3] = HepG2 cell viability effects, profiling panel, calcein-AM fluorescence, 48 h, basal (AID 1164); conditions: higher = more signal; also: test concentration not given here
[4] = MM1S cell viability effects, profiling panel, calcein-AM fluorescence, 48 h, basal (AID 1165); conditions: higher = more signal;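 also: viability of MM1S multiple myeloma cells under basal unstimulated conditions; test concentration not given here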
[5] = basal RPMI8226 viability, no added stimulus, profiling panel, cell-based, calcein-AM fluorescence, 48 h, PK04 Diversity Set (AID 1166); conditions: RPMI8226 myeloma viability, higher = more signal;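 also: cells grown under basal conditions without added stimulus; test concentration not given here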
[6] = basal HepG2 mitochondrial membrane potential changes, profiling panel, cell-based, JC-1 fluorescence, 24 h, 100 nL compound (AID 1167); conditions: higher = more signal; also: test concentration not given here
[7] = basal 3T3-L1 adipocyte mitochondrial potential changes, profiling panel, cell-based, JC-1 fluorescence, 3T3-L1 adipocytes, 24 h, 100 nL compound (AID 1168); conditions: JC-1 mitochondrial fluorescence, higher = more signal, called active from +8 up or from −8 down; also: test concentration not given here
[8] = basal RPMI8226 mitochondrial membrane potential changes, profiling panel, cell-based, JC-1 fluorescence, 24 h, 100 nL compound (AID 1169); conditions: RPMI8226 myeloma, JC-1 mitochondrial potential fluorescence, higher = more signal; also: test concentration not given here
[9] = basal MM1S mitochondrial membrane potential changes, profiling panel, cell-based, JC-1 fluorescence, 24 h, 100 nL compound (AID 1170); conditions: higher = more signal; also: test concentration not given here
[10] = A549 lung cancer cell viability effects, profiling panel, resazurin fluorescence, 24 h, PK04 Diversity Set (AID 1171); conditions: higher = more signal, called active from +8 up or from −8 down; also: test concentration not given here
[11] = HepG2 liver cancer cell viability effects, profiling panel, resazurin fluorescence, 24 h, PK04 Diversity Set (AID 1172); conditions: higher = more signal; also: test concentration not given here
[12] = basal S. cerevisiae growth modulation, no modifier, primary screen, OD600, strain BY4716, 24 h, basal condition (AID 1173); conditions: OD600, 24 h, higher = more signal, called active from +8 up or from −8 down
[13] = MM1S myeloma cell viability, profiling panel, resazurin fluorescence, basal, 24 h, PK04 Diversity Set (AID 1174); conditions: higher = more signal, called active from +8 up or from −8 down;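 also: MM1S multiple myeloma cell line; test concentration not given here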
[14] = molecular target: Dihydroorotate dehydrogenase (quinone), mitochondrial (Plasmodium falciparum (isolate 3D7)) (UniProt Q08210); experiment: PfDHODH enzyme inhibitors, primary screen, biochemical, C-terminal His tag, absorbance 600 nm (AID 1175); conditions: DCIP absorbance 600 nm, higher = more signal, called active from +8 up or from −8 down;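 also: recombinant parasite enzyme with a five histidine tag at its C terminus; test concentration not given here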
[15] = P. aeruginosa biofilm formation inhibitors, primary screen, strain PAO1, LB-PBS medium, absorbance 600 nm (AID 1176); also: test concentration not given here; conditions: P. aeruginosa PAO1 growth/biofilm, A600, 12 h; higher = more signal
[16] = S. cerevisiae RM11-1a growth modifiers, primary screen, strain RM11-1a, OD600, basal, 24 h (AID 1177); conditions: OD600, 24 h, higher = more signal, called active from +8 up or from −8 down;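 also: cultures grown under basal conditions with no added stressor; test concentration not given here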
[17] = E. coli acrAB mutant growth effects, primary screen, E. coli filamentation inducers, strain DRC39, OD650, 24 h (AID 1178); conditions: higher = more signal, called active from +8 up or from −8 down;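 also: growth measured as culture turbidity by optical density at 650 nm; test concentration not given here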
[18] = E. coli acrAB mutant growth effects, primary screen, E. coli filamentation inducers, strain DRC39, OD650, 48 h (AID 1179);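 also: screen aims at cell division blockers that make cells filament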; conditions: E. coli DRC39 delta-acrAB growth, higher = more signal, called active from +8 up or from −8 down
[19] = RPMI8226 myeloma cell viability, profiling panel, resazurin fluorescence, basal, 24 h, PK04 Diversity Set (AID 1180); conditions: higher = more signal;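 also: RPMI8826 multiple myeloma cell line at 5000 cells per well; test concentration not given here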
[20] = molecular target: E3 ubiquitin-protein ligase XIAP (Homo sapiens) (UniProt P98170); experiment: XIAP binders, primary screen, biophysical, small-molecule microarray, fluorescence 635 nm (AID 1181); conditions: small-molecule microarray binding, higher = more signal;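 also: score merges 667 nm emission and signal to noise over triplicate slides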
E3 ubiquitin-protein ligase XIAP (Homo sapiens), sequence (P98170 whole entry, looked up): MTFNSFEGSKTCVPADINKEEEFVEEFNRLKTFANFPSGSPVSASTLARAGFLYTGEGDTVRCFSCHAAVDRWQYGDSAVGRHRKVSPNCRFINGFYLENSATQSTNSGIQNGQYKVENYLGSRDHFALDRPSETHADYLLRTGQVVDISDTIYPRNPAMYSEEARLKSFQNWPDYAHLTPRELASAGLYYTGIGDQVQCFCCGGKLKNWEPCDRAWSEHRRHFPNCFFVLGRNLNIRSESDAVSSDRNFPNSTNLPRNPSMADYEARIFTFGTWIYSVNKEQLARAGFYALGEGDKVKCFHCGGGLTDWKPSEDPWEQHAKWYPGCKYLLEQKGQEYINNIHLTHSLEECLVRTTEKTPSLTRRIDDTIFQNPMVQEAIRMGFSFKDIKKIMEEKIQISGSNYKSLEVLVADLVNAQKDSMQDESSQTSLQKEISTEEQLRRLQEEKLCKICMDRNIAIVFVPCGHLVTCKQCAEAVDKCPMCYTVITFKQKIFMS

Dihydroorotate dehydrogenase (quinone), mitochondrial (Plasmodium falciparum (isolate 3D7)), sequence (Q08210 whole entry, looked up): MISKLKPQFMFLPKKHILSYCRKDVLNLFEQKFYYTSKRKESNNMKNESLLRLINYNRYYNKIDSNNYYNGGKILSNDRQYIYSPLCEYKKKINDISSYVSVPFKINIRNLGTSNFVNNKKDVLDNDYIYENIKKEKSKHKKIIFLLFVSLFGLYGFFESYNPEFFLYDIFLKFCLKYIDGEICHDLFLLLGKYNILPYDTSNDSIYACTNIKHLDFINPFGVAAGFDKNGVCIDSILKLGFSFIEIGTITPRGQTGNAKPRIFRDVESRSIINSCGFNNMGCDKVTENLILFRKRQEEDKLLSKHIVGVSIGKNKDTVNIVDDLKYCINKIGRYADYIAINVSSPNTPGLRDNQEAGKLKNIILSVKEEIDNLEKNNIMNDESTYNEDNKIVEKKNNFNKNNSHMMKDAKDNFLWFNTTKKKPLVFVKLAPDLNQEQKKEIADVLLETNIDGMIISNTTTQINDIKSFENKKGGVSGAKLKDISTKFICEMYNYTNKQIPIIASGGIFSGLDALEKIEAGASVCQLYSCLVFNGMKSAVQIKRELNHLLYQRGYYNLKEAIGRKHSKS

Structure (SMILES)	z-score [1]	z-score [2]	z-score [3]	z-score [4]	z-score [5]	z-score [6]	z-score [7]	z-score [8]	z-score [9]	z-score [10]	z-score [11]	z-score [12]	z-score [13]	composite z-score [14]	z-score [15]	z-score [16]	z-score [17]	z-score [18]	z-score [19]	composite z-score [20]
O=C1O[C@@H](c2ccccc2)[C@@H](c2ccccc2)N2[C@@H](c3ccc(OCCO)cc3)[C@]3(C(=O)Nc4ccc(C#CC5(O)CCCCCC5)cc43)[C@@H](C(=O)Nc3nc4ccccc4s3)[C@H]12	0.324	1.33	0.667	-1.64	-1.79	-3.13	-0.456 (inactive)	-0.805	-0.344	0.524 (inactive)	-0.369	1.28 (inactive)	-0.0769 (inactive)	-0.263 (inactive)	2.29 (inactive)	2.45 (inactive)	-0.27 (inactive)	0.261 (inactive)	0.519	0.147
CCCCC(=C=CC[C@H](O)c1ccc(CO)o1)CCO	-0.231	-0.652	0.115	-0.562	-0.0295	-0.787	-0.848 (inactive)	-0.0527	-0.534	-0.598 (inactive)	-0.585	-0.976 (inactive)	0.0305 (inactive)	-0.776 (inactive)	0.224 (inactive)	0.648 (inactive)	-0.312 (inactive)	-0.409 (inactive)	-0.34	-0.0663
COC(=O)[C@@]1(Cc2ccc(F)cc2)[C@H]2c3cc(C(=O)N(C)C)n(CCc4ccc(O)c(O)c4)c3C[C@H]2CN1C(=O)c1ccccc1	-0.681	-1.17	0.193	0.287	-0.238	0.86	0.243 (inactive)	-0.672	-1.95	-0.238 (inactive)	0.515	0.634 (inactive)	-1.01 (inactive)	-0.137 (inactive)	-0.154 (inactive)	0.232 (inactive)	-0.0718 (inactive)	0.157 (inactive)	-0.834	0.122
COCCOC(=O)N1C(=O)[C@@]2(c3ccccc31)[C@H](c1ccc(O)cc1)N1[C@H](c3ccccc3)[C@H](c3ccccc3)OC(=O)[C@H]1[C@@H]2C(=O)N1CCCCCCC1	-0.438	-0.688	0.313	-0.474	-1.26	-1.25	-1.07 (inactive)	0.167	0.584	-0.257 (inactive)	0.0454	-0.712 (inactive)	0.0065 (inactive)	0.161 (inactive)	1.57 (inactive)	-0.122 (inactive)	-0.391 (inactive)	-1.88 (inactive)	0.248	0.587
